HCMV antiviral: qHTS Assay for inhibitors of the human cytomegalovirus (HCMV); HFF cells, HCMV-luciferase reporter, 72 h; stronger effect = lower value; activity change, negative = inhibition, % at 57.5 µM; 410,000 tested, 4.5% active; AID 1259415, 2018; in the data active means activity change below about -60%; inconclusive means no clear call, values can overlap the other calls; inactive means above about -39%
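Compounds were evaluated in HFFs infected with an HCMV luciferase reporter virus (MOI 1 PFU/cell). Luciferase in lysates collected 72 h post infection served as the replication measure.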
HCV inhibitor: qHTS Assay for Inhibitors of Hepatitis C Virus (HCV); 340,000 tested, 3.4% active; Huh7.5.1 HCVcc-Cre infection, luciferase reporter, 44 h; Potency, µM (highest dose often 41.8 µM), inactives show at the top dose activity change, negative = inhibition, most hits filed as inhibitors; AID 651820, 2012; active means well fitted inhibition curve with a large enough effect; inconclusive means small, poorly fitted or top-dose-only effect, or another doubt; inactive means no such curve, though single readings can be large or run the other way; further: potency means the concentration at half of the fitted maximal effect
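Compounds are dispensed onto cells plated 4 h earlier at 1,000 per well, with HCVcc-Cre virus (about 0.5 moi) added next. Following 44 h of culture, luminescent signal is measured for 15 sec after 15 min with substrate at room temperature.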
FMDV antiviral: High Throughput Screening for Foot and Mouth Disease Virus Antivirals; FMDV antiviral cell-based qHTS; Potency, µM (titrated, usually from 57.9 µM), inactives show at the highest dose activity change, negative = inhibition, hits mostly inhibitors; 410,000 tested, 1.2% active; AID 1159524, 2015; calls by dose curve; tested in HEK293T cells; further: read-out not given here; potency means the concentration at half of the fitted maximal effect; nearly all actives have a fitted effect of over 45% in size
Marburg entry inh: qHTS for inhibitors of binding or entry into cells for Marburg Virus. Marburg virus pseudotyped entry inhibition, cell reporter. Potency, µM (titrated, usually from 37.8 µM), for the others: at the highest dose activity change, negative = inhibition, most hits filed as inhibitors. 300,000 tested, 1.8% active; calls by dose curve; tested in HEK293 cells; further: potency means the concentration at half of the fitted maximal effect
Lassa entry inh: qHTS for Inhibitors of binding or entry into cells for Lassa Virus | 300,000 tested, 1.2% active | AID 540256, 2011 | Potency, µM (series often up to 37.9 µM), without a hit: at the top dose activity change, negative = inhibition, actives largely listed as inhibitors | Lassa virus pseudotype entry inhibition, cell reporter; calls by dose curve; tested in HEK293 cells; further: potency means the concentration at half of the fitted maximal effect; nearly all actives have a fitted effect of over 50% in size
Numbers without * were called inactive; ? = inconclusive; / = no result given; + = active, no number; ! = not active in a repeat; [ ] = another dose, or the depositor's remark. Compounds with a hit are over-represented: about 7.9% of the library has one in this group of screens. On the % scale 0 is the no-effect control and ±100 the full control effect.

SMILES | HCMV antiviral | HCV inhibitor | FMDV antiviral | Marburg entry inh | Lassa entry inh
CCCN(CCC)CCCNC(=O)c1cn(CC)c2ccc(S(=O)(=O)N(C)C3CCCCC3)cc2c1=O | -81.5*! | ? | 7.8% | 5.6%[46.1 µM] | -1.9%[46.1 µM]
O=C(c1ccco1)N1CCCC(c2nc3c(nnn3Cc3ccccc3)c(=O)[nH]2)C1 (stereo not drawn) | 59.0 | -11.6% | -21.7% | 0.8%[46.1 µM] | 3.9%
O=C(Nc1cc(Sc2ccccn2)cc([N+](=O)[O-])c1)c1ccc(Cl)cc1 | -17.6 | 10µM* | 28.2µM* | ? | ?
O=C(N/N=C/c1ccccn1)c1cc(-c2ccncc2)nc2ccccc12 | -25.0 | 31.6% | -18.2% | ? | ?
COc1ccc(C(=O)N/N=C\c2ccoc2)cc1 | 26.4 | 24.2% | 70.0% | / | /
c1ccc(COc2ccc(-c3cc4nc(NCCN5CCOCC5)ccn4n3)cc2)cc1 | -62.5* | / | -13.5% | / | /
CCC(=NCc1ccco1)c1c(O)n(C2CCCCC2)c(=O)[nH]c1=O | -29.2 | -1.7% | ? | -2.4% | 3.66µM*
COc1cccc(C(=O)NCC(c2ccc(N(C)C)cc2)N2CCc3ccccc32)c1 (stereo not drawn) | -67.9* | / | -16.3% | / | -8.5%[46.1 µM]
Cc1csc(CN(C)C(=O)CC2C(=O)NCCN2Cc2ccc(Cl)c(F)c2)n1 (stereo not drawn) | + | 18.1% | -1.5% | / | /
O=C(NCCc1cccs1)c1ccc(Cl)cc1 | -1.4 | -19.5% | -10.2% | ? | 5.62µM*
Cc1cccc2cc(CN(CC3CCCO3)C(=O)C3CC3)c(N(C)C)nc12 (stereo not drawn) | / | / | -2.1% | / | /
COc1cc2ccccc2cc1C(=O)N1CCN(c2ccccn2)CC1 | -62.7* | -2.0% | -12.7% | ? | -24.6%
COC(=O)c1cc(-n2cccc2)ccc1N1CCOCC1 | -20.9 | 6.3% | -11.6% | -0.7% | 25.5%
O=C(c1c[nH]c(C(=O)C(Cl)(Cl)Cl)c1)c1c(F)cccc1F | -79.5* | 9.1% | 0.0% | 8.5%[46.1 µM] | -16.0%[46.1 µM]
Cc1ccc(C(=O)Cc2ccccc2)cc1 | -5.7 | -2.4% | 37.5% | ? | -20.9%[46.1 µM]
Cc1ccccc1Cc1c(C)nc2c(-c3ccccc3)c(C)[nH]n2c1=O | -36.8 | / | ? | ? | ?
CNS(=O)(=O)c1cnccc1N1CCN(c2cccc(C(F)(F)F)c2)CC1 | -27.2 | 0.0% | ? | -29.1% | -0.6%
CCOCC(=O)Nc1cc(C(=O)NCCc2ccccc2)ccc1Cl | 44.3 | 13.3% | 52.4% | ? | 0.7%[46.1 µM]
CCOC(=O)C(C)Sc1nc2c(c(=O)[nH]c(=O)n2C)n1Cc1ccc(Cl)cc1 (stereo not drawn) | 43.2 | 2.82µM* | ? | / | /
CCCN(Cc1ccccc1)C(=O)Nc1ccc2c(c1)nnn2C | -0.7 | 17.9% | / | ? | 2.59µM*
c1ccc(CN2CCN(c3nc(-c4ccccc4)nc(-n4ccnc4)n3)CC2)cc1 | / | 11.2µM* | -1.2% | ? | -4.9%
Cc1cccc(Cc2c(C)nc3c(-c4ccccc4)c(C)[nH]n3c2=O)c1 | -79.4* | / | -9.4% | ? | ?
O=C(COc1cccc2ccccc12)N/N=C/C=C/c1ccccc1 | -62.0* | 1.5% | -15.4% | -6.3% | -1.9%
C/C(CC(=O)Nc1cc(C)ccn1)=N\NC(=O)c1cccc(C)c1 | -4.0 | 7.5% | 33.2% | / | /
CC(=O)CC(=O)NC(=NC1CCCCC1)Nc1nc(C)cc(C)n1 | 51.2 | 11.2µM* | -10.8% | ? | -5.5%
SMILES | HCMV antiviral | HCV inhibitor | FMDV antiviral | Marburg entry inh | Lassa entry inh
COc1ccc(-c2c(C)nc3c(-c4ccc(F)cc4)cnn3c2N)cc1 | 14.7 | -10.0% | 31.4% | / | /
Cc1cc(C)cc(Nc2cc(C(=O)NCCCN(Cc3ccccc3)C(C)C)c3ccccc3n2)c1 | -26.7 | / | ? | / | ?
O=C(c1ccc2c(c1)OCO2)N(Cc1cc2cc3c(cc2nc1N1CCOCC1)CCC3)CC1CCCO1 (stereo not drawn) | / | / | 0.8% | / | /
CN(C)CC(=O)N1[C@H](C(=O)Nc2nccs2)[C@@H](CO)[C@@H]2Cn3c(ccc(C4=CCCCC4)c3=O)[C@@H]21 | -5.7 | / | / | / | /
CCn1c(=O)c2cc(C(=O)NC3CCC(C)CC3)sc2c2ccccc21 (stereo not drawn) | -66.7* | / | -2.7% | 28.7%[46.1 µM] | 10.2%[46.1 µM]
CS(=O)(=O)c1ccc2nc(N)sc2c1 | 47.5 | 5.6% | 12.2% | 12.4% | 7.5%
CCOc1cc2[nH]c(=S)n(Cc3ccc(C(=O)NCC(OC)OC)cc3)c(=O)c2cc1OCC | 25.8 | -14.2% | -6.4% | -20.5% | -19.2%
